High-throughput results (PubChem)
ROS inducer: inducers of reactive oxygen species in cancer cells; U2OS ROS induction, H2DCF-DA fluorescence; ROS induction (% of piperlongumine), % at 10 µM; actives 2% (n = 46,000); in the data active = ROS induction above about 79%, passing the limit was not always enough; inconclusive = no clear call, values can overlap the other calls;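 note: 0% = DMSO vehicle median and 100% = reference compound median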
PD-1 reversal: activators reversing PD-1 mediated T-cell inhibition; activation, % (concentration not given with the values); 29,000 tested, under 10 active; primary human CD4 T cells, PD-L1 beads, CellTiter-Glo 96 h; AID 2316; call rule not given here;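 note: 0% = median vehicle wells and 100% = positive control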
YB-1 expr inh: YB-1 expression inhibition | U2OS, qRT-PCR YB-1 vs CDIP delta delta Cp, 16 h; active compounds read high; zero = DMSO, each unit about twofold | delta delta Cp (YB-1 minus CDIP) (test concentration not listed) | actives 0.37% (n = 30,000) | AID 434959;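 active = delta delta Cp rounded down to an integer at or above 3, about 3 SD of DMSO wells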;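 note: higher means less YB-1 transcript or more CDIP transcript relative to DMSO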
Starred values were filed as active, the others as inactive; ? = inconclusive; . = no result given. A selection: hits, their analogues and other compounds. The true share with any hit is near 2.3%.

SMILES | ROS inducer | PD-1 reversal | YB-1 expr inh
O=C(C1=C[C@@H](c2csc3ccccc23)C[C@@H](OCc2ccc(CO)cc2)O1)N1CCCCC1 | 4.5 | . | 0.187
COC(=O)/C=C/S(=O)(=O)c1ccc(NC(C)=O)cc1 | 121.0* | -4.8 | -0.387
CN(C)CCC(C)(O)Cc1ccccc1 (stereo not given) | -17.3 | . | .
Cc1ccc(S(=O)(=O)N(C)C[C@H]2Oc3ccc(NC(=O)Nc4c(C)noc4C)cc3CC(=O)N([C@@H](C)CO)C[C@H]2C)cc1 | -11.0 | -2.1 | 9.83*
COc1ccc(NC(=O)COc2ccccc2[N+](=O)[O-])cc1Cl | -3.0 | 1.9 | .
C=C1C(=O)O[C@H]2C1[C@H](OC(=O)/C(C)=C/CO)C/C(C)=C\CC[C@@]1(CO)OC21 (stereo not given in full) | 41.8 | -15.0 | 0.098
O=C1O[C@H](c2ccccc2)[C@H](c2ccccc2)N2[C@H]1[C@@H](C(=O)NC[C@H](O)c1ccccc1)[C@]1(C(=O)Nc3ccc(C#CC4(O)CCCCCC4)cc31)[C@H]2c1ccccc1OCCO | 27.5 | . | -0.496
C[C@@H]1CN([C@H](C)CO)C(=O)c2cc(NC(=O)C3CC3)ccc2O[C@@H]1CN(C)C(=O)Nc1ccc(C(F)(F)F)cc1 | -6.8 | . | 0.258
C=CCNC(=O)[C@@H]1[C@H]2C(=O)O[C@H](c3ccccc3)[C@H](c3ccccc3)N2[C@H](c2ccccc2OCCO)[C@@]12C(=O)Nc1ccc(C#CC3(O)CCCCCC3)cc12 | 145.7* | . | -0.221
Cc1ccc(S(=O)(=O)Nc2ccc3c(c2)CC(=O)N([C@@H](C)CO)C[C@@H](C)[C@@H](CN(C)S(=O)(=O)c2ccc(Cl)cc2)O3)cc1 | 14.6 | -2.4 | -0.0617
Cc1ccc(N=C2NC(=O)CC(C(=O)Nc3ccc(Cl)cc3)S2)cc1C (stereo not given) | -19.1 | . | .
Cc1noc(C)c1NC(=O)Nc1ccc2c(c1)CC(=O)N([C@@H](C)CO)C[C@@H](C)[C@@H](CN(C)S(=O)(=O)c1c(C)noc1C)O2 | 85.2* | 0.9 | -0.143
C=CCNC(=O)[C@@H]1[C@H]2C(=O)O[C@H](c3ccccc3)[C@H](c3ccccc3)N2[C@H](c2ccc(OCCO)cc2)[C@@]12C(=O)Nc1ccc(C#CC3(O)CCCCCC3)cc12 | 85.1* | . | -0.17
COC(=O)c1ccccc1NC(=O)c1ccc(Cl)c(S(=O)(=O)Nc2ccccc2C)c1 | 18.1 | -2.2 | .
C=CCNC(=O)[C@@H]1[C@H]2C(=O)O[C@H](c3ccccc3)[C@H](c3ccccc3)N2[C@H](c2ccc(O)cc2)[C@@]12C(=O)Nc1ccc(C#CC3(O)CCCCCC3)cc12 | 4.2 | . | -0.293
CC(C)NC(=O)N(C)C[C@H]1Oc2c(NS(=O)(=O)c3cn(C)cn3)cccc2C(=O)N([C@H](C)CO)C[C@@H]1C | ? | 1.5 | -0.507
Nc1c(S(=O)(=O)c2ccccc2)sc2nc(-c3cccs3)cc(C(F)(F)F)c12 | -4.2 | . | .
O=C(Nc1ccc(N2CCN(c3ccc(C(F)(F)F)cn3)CC2)nc1)c1ccco1 | 4.4 | . | .
CCOC(=O)c1ccc(Nc2c(C(=O)OCC)cnc3ccccc23)cc1 | 98.6* | . | .
CC(C)NC(=O)N(C)C[C@H]1Oc2c(NS(=O)(=O)c3cn(C)cn3)cccc2C(=O)N([C@H](C)CO)C[C@H]1C | -3.5 | 2.9 | 11.8*
COc1ccc(-n2c(SCC(N)=O)nnc2-c2cccnc2)cc1 | 10.2 | -0.2 | .
C[C@H]1CN([C@@H](C)CO)C(=O)Cc2cc(NC(=O)NC3CCCCC3)ccc2O[C@H]1CN(C)S(=O)(=O)c1ccc(Cl)cc1 | 129.9* | -1.9 | -0.0886
C[C@@H]1CN([C@@H](C)CO)C(=O)Cc2cc(NC(=O)CCC(F)(F)F)ccc2O[C@@H]1CN(C)Cc1ccc(Cl)c(Cl)c1 | 34.9 | -8.2 | 0.431
C[C@@H]1CN([C@H](C)CO)C(=O)Cc2cc(NS(=O)(=O)c3cn(C)cn3)ccc2O[C@H]1CN(C)Cc1ccc(Oc2ccccc2)cc1 | 24.2 | 0.8 | -0.195
O=C(NCc1ccccn1)c1cnn2c(C(F)(F)F)cc(-c3cccs3)nc12 | 59.6 | -8.4 | .
SMILES | ROS inducer | PD-1 reversal | YB-1 expr inh
C=CCNC(=O)[C@@H]1[C@H]2C(=O)O[C@H](c3ccccc3)[C@H](c3ccccc3)N2[C@H](c2ccc(OCCO)cc2)[C@@]12C(=O)N(C(=O)OCCOC)c1ccc(C#Cc3ccc(OC)cc3)cc12 | 9.1 | . | 0.587
C=CCNC(=O)[C@@H]1[C@H]2C(=O)O[C@H](c3ccccc3)[C@H](c3ccccc3)N2[C@H](c2ccccc2OCCO)[C@@]12C(=O)Nc1ccc(C#CCCO)cc12 | 135.0* | . | -0.0856
Cc1noc(C)c1NC(=O)N(C)C[C@H]1Oc2ccc(NC(=O)Nc3ccc(F)cc3)cc2C(=O)N([C@H](C)CO)C[C@@H]1C | 81.6* | 1.2 | 0.235
Cc1noc(C)c1NC(=O)N(C)C[C@H]1Oc2ccc(NC(=O)Nc3ccc(F)cc3)cc2C(=O)N([C@@H](C)CO)C[C@@H]1C | -5.8 | 1.0 | 0.0454
C=CCNC(=O)[C@@H]1[C@H]2C(=O)O[C@H](c3ccccc3)[C@H](c3ccccc3)N2[C@H](c2ccccc2OCCO)[C@@]12C(=O)N(C(=O)OCCOC)c1ccc(C#CCCO)cc12 | 37.0 | . | -0.206
C=CCOC(=O)[C@H]1[C@@H]2C(=O)O[C@@H](c3ccccc3)[C@@H](c3ccccc3)N2[C@@H](c2ccc(OCCOC(=O)[C@@H]3C[C@@H]4C(=O)NCC(=O)N4[C@@H]3c3ccc(O)cc3)cc2)[C@]12C(=O)Nc1ccccc12 | 115.7* | . | 0.068
C=CCNC(=O)[C@@H]1[C@H]2C(=O)O[C@H](c3ccccc3)[C@H](c3ccccc3)N2[C@H](c2ccc(OCCO)cc2)[C@@]12C(=O)N(C(=O)OCCOC)c1ccc(C#CCC(C(=O)OC)C(=O)OC)cc12 | 132.2* | . | 0.0319
COCCOC(=O)N1C(=O)[C@@]2(c3cc(C#CCC(C(=O)OC)C(=O)OC)ccc31)[C@H](C(=O)NC[C@H](O)c1ccccc1)[C@H]1C(=O)O[C@H](c3ccccc3)[C@H](c3ccccc3)N1[C@@H]2c1ccc(O)cc1 | 47.2 | . | 0.00195
Cc1ccc(CSCCC(=O)N2CCN(c3cccc(C)c3C)CC2)cc1 | -12.6 | . | .
O=C(Cn1ncn2nc(-c3ccco3)cc2c1=O)NCc1ccccc1 | 14.9 | . | .
CCCCn1nc(NS(=O)(=O)c2ccc(C)cc2)c2cc3cccc(C)c3nc21 | -0.8 | . | .
O=C(N1CCCc2ccccc21)C(F)(F)F | 21.6 | 0.1 | -0.259
C=CCn1c2ccccc2c2nnc(SCC(=O)c3ccc(Cl)cc3)nc21 | 70.3 | -2.2 | .
CCOC(=O)c1cnc2ccc(OCC)cc2c1N(C)Cc1ccccc1 | 139.4* | -2.6 | -0.193
CC1C/C(=C/c2cccn2C)C(=O)/C(=C/c2cccn2C)C1 (stereo not given) | 260.8* | . | .
O=C(Nc1ccc(OCc2ccccc2)cc1)N1CCN(c2ccccn2)CC1 | -15.1 | . | .
Cc1ccc(-c2cc(C(F)F)n3ncc(C(=O)NCc4ccco4)c3n2)cc1 | 110.8* | -4.9 | .
C[C@H]1CN([C@@H](C)CO)C(=O)Cc2cc(NS(=O)(=O)c3cn(C)cn3)ccc2O[C@H]1CN(C)Cc1ccc(Oc2ccccc2)cc1 | 88.6* | 2.9 | 0.0687
CCn1c(SCC(=O)Nc2c(Cl)cc(Cl)cc2Cl)nnc1-c1ccc(OC)cc1 | -10.4 | -1.3 | .
CC(C)(C)C(/C=C/c1ccc(Cl)cc1Cl)n1nnnc1C(C)(C)N1CCOCC1 (stereo not given) | 44.6 | -0.6 | 0.335
COc1ccc(NC(=O)CN(c2ccc(C)cc2)S(=O)(=O)c2ccc(OC)cc2)cc1 | -7.0 | . | .
O=C(NCCN1CCOCC1)c1cnn2c(C(F)F)cc(-c3ccccc3)nc12 | 67.2 | -4.7 | .
C=CCNC(=O)[C@H]1[C@@H]2C(=O)O[C@@H](c3ccccc3)[C@@H](c3ccccc3)N2[C@@H](c2ccc(OCCO)cc2)[C@]12C(=O)N(C(=O)OCCOC)c1ccc(C#CC3(O)CCCCCC3)cc12 | 105.1* | . | 0.142
CC(C)NC(=O)N(C)C[C@H]1Oc2c(NC(=O)c3ccncc3)cccc2C(=O)N([C@H](C)CO)C[C@H]1C | -5.9 | 0.0 | -0.836
